Screening data from PubChem BioAssay.
AmpC inh no det = Promiscuous and Specific Inhibitors of AmpC Beta-Lactamase (assay without detergent). AmpC nitrocefin hydrolysis, absorbance 480 nm, no detergent. Potency, µM (highest dose often 28.7 µM), for inactives: top-dose activity change, negative = inhibition. 1.8% of 71,000 active. AID 585, 2007; also: % of control where 0% means no effect
Target sequence (P00811 whole entry, looked up): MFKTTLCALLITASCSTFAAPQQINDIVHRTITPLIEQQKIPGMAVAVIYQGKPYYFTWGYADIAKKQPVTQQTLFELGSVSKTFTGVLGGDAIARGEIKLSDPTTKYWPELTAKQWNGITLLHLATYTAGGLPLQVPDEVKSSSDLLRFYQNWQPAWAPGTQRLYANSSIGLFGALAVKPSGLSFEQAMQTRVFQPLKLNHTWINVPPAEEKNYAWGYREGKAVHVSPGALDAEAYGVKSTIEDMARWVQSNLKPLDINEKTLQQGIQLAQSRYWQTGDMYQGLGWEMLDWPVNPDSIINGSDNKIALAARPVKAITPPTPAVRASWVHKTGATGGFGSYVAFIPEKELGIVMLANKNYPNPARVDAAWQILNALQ
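Enzyme, pH 7.0 phosphate. Compound titrations were pre-incubated with AmpC for 15 min at room temperature before nitrocefin (stock 800 uM) addition; product formation was recorded at 480 nm every 20 s for 4 min.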
Prx2 Sm inh = Schistosoma Mansoni Peroxiredoxins (Prx2). Schistosoma mansoni peroxiredoxin 2 (Prx2). S. mansoni Prx2 activity coupled to TGR/GSH (TGR is thioredoxin glutathione reductase), NADPH fluorescence loss, qHTS. Potency, µM. 0.07% of 65,000 active
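Activity is read as the drop in NADPH fluorescence (365/450 nm), recorded every 30 sec for 8 min after H2O2 addition. Prx2 is coupled to TGR-driven NADPH oxidation through glutathione, in phosphate buffer pH 7.4.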
LT uptake inh = qHTS Assay for Anthrax Lethal Toxin Internalization | Cells, anthrax lethal toxin internalization, FRET ratio (460/530) | Potency, µM (highest dose often 40 µM), for the others: at the highest dose activity change, negative = inhibition, usual class: inhibitors | 0.67% of 70,000 active | AID 912, 2007; also: % is scaled to controls: 0 for no effect and ±100 for the full control effect; nearly all actives have a fitted effect of over 50% in size
AmpC det inh = Promiscuous and Specific Inhibitors of AmpC Beta-Lactamase (assay with detergent) | 0.09% of 71,000 active | P00811 | AID 584, 2007 | Potency, µM (highest dose often 28.7 µM), for the others: at the top dose activity change, negative = inhibition | purified AmpC, nitrocefin hydrolysis with detergent; active = well fitted curve in the direction sought with a large enough effect; inconclusive = small, poorly fitted or top-dose-only effect; also: % is scaled to controls: 0 for no effect and ±100 for the full control effect
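E. coli AmpC (5.3 nM) in 20 mM phosphate pH 7.0 with 0.01% Triton X-100, preincubated 15 min RT with compound; nitrocefin (2 uL of 800 uM stock) hydrolysis followed by 480 nm absorbance every 20 s over 4 min.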
The depositor's hits bear a star; [ ] = remark or other dose. Compounds with a hit are over-represented: about 2.4% of the library has one in this group of screens. Unless noted, calls follow the shape of the full dose curve. Potency is read from the fitted curve at half-maximal effect.

Screening Cc1cccc(C2CC(c3ccc(Cl)cc3)Nc3nc(N)nn32)c1 (stereo not drawn) returned AmpC inh no det 4µM*[single pt active], Prx2 Sm inh >57, LT uptake inh -2% and AmpC det inh 12%.
CCc1ccc(C(=O)CSC2=C(C#N)C(c3ccco3)C(C(C)=O)=C(C)N2)cc1 (stereo not drawn) was read as AmpC inh no det 13µM*, LT uptake inh inconclusive and AmpC det inh 10%.
Cc1nonc1NC(=O)CSc1nc(C2CCCCC2)nc2ccccc12 was read as AmpC inh no det -13%, Prx2 Sm inh >57, LT uptake inh inconclusive and AmpC det inh -2%.
`CN(C)c1nc(N2CCCCC2)nc(N2CCCCC2)n1` gave AmpC inh no det 4µM*[single pt active], Prx2 Sm inh >57, LT uptake inh -18% and AmpC det inh 14%.
Screening CCOC(=O)OCC1OC(c2ccccc2)C=CC1Oc1ccc2oc(=O)cc(C)c2c1 (stereo not drawn) returned LT uptake inh -2%[8 µM].
For C[C@@]12C(=O)OC(=O)[C@@]1(C)[C@H]1CC[C@@H]2O1 the results were AmpC inh no det 2%, Prx2 Sm inh >57, LT uptake inh inconclusive and AmpC det inh 14%.
COc1cc(OC)c(NC2c3ccccc3C(=O)N2c2cc(C)ccn2)cc1Cl (stereo not drawn) was read as AmpC inh no det 82%, Prx2 Sm inh >57, LT uptake inh -10% and AmpC det inh 9%.
For CN(CC(=O)N1CCc2ccccc2C1)S(=O)(=O)c1ccc2c(c1)c(=O)n(C)c(=O)n2C the results were AmpC inh no det 4µM*[single pt active], Prx2 Sm inh >57, LT uptake inh 1% and AmpC det inh 13%.
Screening C=C[C@H](N)CCC(=O)O returned AmpC inh no det 28%, Prx2 Sm inh >57, LT uptake inh -10% and AmpC det inh -4%.
`CN[C@@H]1NC(=O)c2ccccc2N1Cc1ccc(F)cc1` gave AmpC inh no det 1%[5.75 µM], Prx2 Sm inh >57, LT uptake inh -5%[8 µM] and AmpC det inh -2%[5.75 µM].
Screening COc1ccc(-c2nc(NC(=O)c3cc(C(C)(C)C)nn3C)sc2C)cc1 returned AmpC inh no det 21%, Prx2 Sm inh >57, LT uptake inh 5µM* and AmpC det inh 7%.
For COc1ccc(NC(=O)CC2Oc3ccc(C)cc3NC2=O)cc1 (stereo not drawn) the results were AmpC inh no det 4µM*[single pt active], Prx2 Sm inh >57, LT uptake inh 0% and AmpC det inh 11%.
COc1ccc(-c2cc(C(=O)NCc3ccccc3)no2)cc1OC was read as AmpC inh no det 0.4µM*, Prx2 Sm inh inconclusive, LT uptake inh -1% and AmpC det inh inconclusive.
Screening O=c1c(O)c(-c2ccc(O)c(O)c2)oc2ccccc12 returned AmpC inh no det -19%, Prx2 Sm inh >57, LT uptake inh inconclusive and AmpC det inh -2%.
For COC(=O)c1nc2n(n1)C(c1cccc(Cl)c1)C1=C(CCCC1=O)N2 (stereo not drawn) the results were AmpC inh no det 4µM*[single pt active], Prx2 Sm inh >57, LT uptake inh -4% and AmpC det inh 11%.
`COc1ccc2cc(C(=O)Nc3c(C)n(C)n(-c4ccccc4)c3=O)sc(=O)c2c1OC` gave AmpC inh no det 2.5µM*[single pt active], Prx2 Sm inh >57, LT uptake inh -6% and AmpC det inh 10%.
O=C(Nc1ccc(S(=O)(=O)N2CCCCCC2)cc1)c1ccc(Br)o1 was read as AmpC inh no det -11%, Prx2 Sm inh >57, LT uptake inh 1.6µM* and AmpC det inh 8%.
`CCCn1c(Nc2nc3ccccc3n2C)nc2ccccc21` gave AmpC inh no det -13%, Prx2 Sm inh >57, LT uptake inh 6.3µM* and AmpC det inh -4%.
Screening CCOC(=O)N1CCC(NC(=O)C2CCCN(Cc3nc(-c4cccc(Cl)c4)oc3C)C2)CC1 (stereo not drawn) returned AmpC inh no det 90%, Prx2 Sm inh >57, LT uptake inh inconclusive and AmpC det inh 10%.
`COc1ccc(S(=O)(=O)Cc2ccc(C(=O)NCc3cccnc3)o2)cc1` gave AmpC inh no det 4µM*[single pt active], Prx2 Sm inh >57, LT uptake inh -9% and AmpC det inh 16%.
`O=C(NCc1ccc2c(c1)OCO2)c1ccc2c(=O)n(C3CCCC3)c(=O)[nH]c2c1` gave AmpC inh no det 7.9µM*, Prx2 Sm inh >57, LT uptake inh inconclusive and AmpC det inh -2%.
`CC(C)[C@@]1(NC(=O)[C@H]2C[C@H]3c4cccc5[nH]cc(c45)C[C@@H]3N(C)C2)O[C@]2(O)[C@H]3CCCN3C(=O)[C@H](Cc3ccccc3)N2C1=O` gave AmpC inh no det 128%, Prx2 Sm inh >57, LT uptake inh inconclusive and AmpC det inh 1%.
Screening Cn1c(C(=O)N2CCN(c3ccc(F)cc3)CC2)cc2c(=O)n(C)c3ccccc3c21 returned AmpC inh no det 10%, Prx2 Sm inh >57, LT uptake inh -2% and AmpC det inh 10%.
`CC1=C(C(=O)OC(C)C)C(c2cccnc2)n2ncnc2N1` (stereo not drawn) gave AmpC inh no det 4µM*[single pt active], Prx2 Sm inh >57, LT uptake inh 26% and AmpC det inh 8%.
Screening Cc1cc(NC(=O)C2COc3ccccc3O2)no1 (stereo not drawn) returned AmpC inh no det 4µM*[single pt active], Prx2 Sm inh >57, LT uptake inh 8% and AmpC det inh 11%.
`CCc1cc2c(=O)n(Cc3ccco3)c(SCc3c(C)noc3C)nc2s1` gave AmpC inh no det 29%, Prx2 Sm inh >57, LT uptake inh 10µM* and AmpC det inh 7%.
`CN(C)c1cc(-c2cccc(NS(C)(=O)=O)c2)ncn1` gave AmpC inh no det 5%, Prx2 Sm inh >57, LT uptake inh 16% and AmpC det inh 0%.
C=CCCN1C[C@@H]2C[C@H](C1)c1cccc(=O)n1C2 was read as AmpC inh no det -1%, Prx2 Sm inh >57, LT uptake inh inconclusive and AmpC det inh 2%.
CCCCNC(=O)c1ccc2nc(-c3ccco3)c(-c3ccco3)nc2c1 was read as AmpC inh no det 4µM*[single pt active], Prx2 Sm inh >57, LT uptake inh -8% and AmpC det inh 8%.
CCN(CC)c1ccc(NC(=O)C2CCCN(S(=O)(=O)c3cccnc3)C2)c(C)c1 (stereo not drawn) was read as AmpC inh no det 4µM*[single pt active], Prx2 Sm inh >57, LT uptake inh -13% and AmpC det inh 16%.
Cc1ccc(CCNC(=O)CCNS(=O)(=O)c2ccc3c(c2)c(=O)n(C)c(=O)n3C)cc1 was read as AmpC inh no det 39%, Prx2 Sm inh >57, LT uptake inh 2% and AmpC det inh 10%.
For O=C(Nc1ccccc1)N1CC2(CCN(C(=O)c3ccncc3)CC2)C1 the results were AmpC inh no det -3%, Prx2 Sm inh >57, LT uptake inh 7% and AmpC det inh 1%.
Screening CCN1CCN(CCC(=O)Nc2ccccc2OC)CC1 returned AmpC inh no det -3%, Prx2 Sm inh >57, LT uptake inh -12% and AmpC det inh -5%.
`C=CCn1c(COc2ccccc2)nnc1SCc1ccc(C#N)cc1` gave AmpC inh no det 36%, Prx2 Sm inh >57 and AmpC det inh 9%.
